Laboratory results reported in the supplement of paper PMC8728848.
The full list was thinned out, with the strongest signals kept by preference.

How the values were obtained:
Test in all cases: glycan array binding signal (z-score within array); higher = stronger binding
Settings in all cases: glycan notation: IUPAC condensed, linker removed
[1] = target: Fuc(a1-2)Gal6S(b1-3)GlcNAc6S
Outline: (§1)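 The binding signal is a Z-score computed within each array and averaged over linkers. Arrays of the same protein sequence at different concentrations or buffers were also averaged together. Data originate from 3228 arrays in the Consortium for Functional Glycomics database, kept only where the protein sequence was available.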

[2] = target: Fuc(a1-2)[Gal(a1-3)]Gal(b1-3)GlcNAc(b1-2)Man(a1-3)[Fuc(a1-2)[Gal(a1-3)]Gal(b1-3)GlcNAc(b1-2)Man(a1-6)]Man(b1-4)GlcNAc(b1-4)[Fuc(a1-6)]GlcNAc
Outline: as §1

[3] = target: Fuc(a1-2)[GalNAc(a1-3)]Gal(b1-4)[Fuc(a1-3)]GlcNAc(b1-3)GalNAc
Outline: as §1

[4] = target: Fuc(a1-3)[Gal(b1-4)]GlcNAc
Outline: as §1

[5] = target: Fuc(a1-3)[Gal(b1-4)]GlcNAc(b1-3)Gal(b1-4)[Fuc(a1-3)]GlcNAc
Outline: as §1

[6] = target: Fuc(a1-3)[Gal(b1-4)]GlcNAc(b1-3)Gal(b1-4)[Fuc(a1-3)]GlcNAc(b1-3)Gal(b1-4)[Fuc(a1-3)]GlcNAc
Outline: as §1

[7] = target: Gal(a1-4)Gal(b1-4)GlcNAc(b1-2)Man(a1-3)[Gal(a1-4)Gal(b1-4)GlcNAc(b1-2)Man(a1-6)]Man(b1-4)GlcNAc(b1-4)GlcNAc
Outline: as §1

Gal(b1-2)Gal = target: Gal(b1-2)Gal
Outline: as §1

[8] = target: Gal(b1-3)[Fuc(a1-4)]GlcNAc(b1-6)GalNAc
Outline: as §1

[9] = target: Gal(b1-3)[Neu5Ac(a2-6)]GalNAc
Outline: as §1

[10] = target: Gal(b1-4)GlcNAc(b1-2)Man(a1-3)[Gal(b1-4)GlcNAc(b1-2)Man(a1-6)]Man(b1-4)GlcNAc(b1-4)[Fuc(a1-6)]GlcNAc
Outline: as §1

[11] = target: Gal(b1-4)GlcNAc(b1-2)Man(a1-6)[Man(a1-3)]Man(b1-4)GlcNAc(b1-4)GlcNAc
Outline: as §1

[12] = target: Gal(b1-4)GlcNAc(b1-3)Gal(b1-4)GlcNAc
Outline: as §1

[13] = target: Gal(b1-4)GlcNAc(b1-3)Gal(b1-4)GlcNAc(b1-3)Gal(b1-4)GlcNAc(b1-3)Gal(b1-4)GlcNAc(b1-3)Gal(b1-4)GlcNAc(b1-2)Man(a1-3)[Gal(b1-4)GlcNAc(b1-3)Gal(b1-4)GlcNAc(b1-3)Gal(b1-4)GlcNAc(b1-3)Gal(b1-4)GlcNAc(b1-3)Gal(b1-4)GlcNAc(b1-2)Man(a1-6)]Man(b1-4)GlcNAc(b1-4)GlcNAc
Outline: as §1

[14] = target: Gal(b1-4)GlcNAc(b1-3)Gal(b1-4)GlcNAc(b1-3)Gal(b1-4)GlcNAc(b1-3)Gal(b1-4)GlcNAc(b1-3)Gal(b1-4)GlcNAc(b1-2)Man(a1-3)[Gal(b1-4)GlcNAc(b1-3)Gal(b1-4)GlcNAc(b1-3)Gal(b1-4)GlcNAc(b1-3)Gal(b1-4)GlcNAc(b1-3)Gal(b1-4)GlcNAc(b1-2)Man(a1-6)]Man(b1-4)GlcNAc(b1-4)[Fuc(a1-6)]GlcNAc
Outline: as §1

[15] = target: Gal(b1-4)GlcNAc(b1-3)Gal(b1-4)GlcNAc(b1-3)Gal(b1-4)GlcNAc(b1-3)Gal(b1-4)GlcNAc(b1-3)Gal(b1-4)GlcNAc(b1-3)Gal(b1-4)GlcNAc(b1-2)Man(a1-3)[Gal(b1-4)GlcNAc(b1-3)Gal(b1-4)GlcNAc(b1-3)Gal(b1-4)GlcNAc(b1-3)Gal(b1-4)GlcNAc(b1-3)Gal(b1-4)GlcNAc(b1-3)Gal(b1-4)GlcNAc(b1-2)Man(a1-6)]Man(b1-4)GlcNAc(b1-4)GlcNAc
Outline: as §1

[16] = target: Gal(b1-4)GlcNAc(b1-3)[GlcNAc(b1-6)]Gal(b1-4)GlcNAc
Outline: as §1

Gal3S6S(b1-4)GlcNAc6S = target: Gal3S6S(b1-4)GlcNAc6S
Outline: as §1

Gal4S6S(b1-4)GlcNAc = target: Gal4S6S(b1-4)GlcNAc
Outline: as §1

Gal6S(b1-3)GlcNAc6S = target: Gal6S(b1-3)GlcNAc6S
Outline: as §1

GalNAc(b1-4)GlcNAc6S = target: GalNAc(b1-4)GlcNAc6S
Outline: as §1

GlcA(b1-3)Gal = target: GlcA(b1-3)Gal
Outline: as §1

[17] = target: GlcNAc(b1-2)Man(a1-3)[GlcNAc(b1-4)][GlcNAc(b1-2)Man(a1-6)]Man(b1-4)GlcNAc(b1-4)GlcNAc
Outline: as §1

[18] = target: GlcNAc(b1-3)Gal(b1-4)GlcNAc
Outline: as §1

[19] = target: GlcNAc(b1-3)Gal(b1-4)GlcNAc(b1-3)Gal(b1-4)GlcNAc(b1-2)Man(a1-3)[GlcNAc(b1-3)Gal(b1-4)GlcNAc(b1-3)Gal(b1-4)GlcNAc(b1-2)Man(a1-6)]Man(b1-4)GlcNAc(b1-4)GlcNAc
Outline: as §1

[20] = target: GlcNAc(b1-3)Gal(b1-4)GlcNAc(b1-3)Gal(b1-4)GlcNAc(b1-3)Gal(b1-4)GlcNAc(b1-2)[GlcNAc(b1-3)Gal(b1-4)GlcNAc(b1-3)Gal(b1-4)GlcNAc(b1-3)Gal(b1-4)GlcNAc(b1-6)]Man(a1-6)[GlcNAc(b1-3)Gal(b1-4)GlcNAc(b1-3)Gal(b1-4)GlcNAc(b1-3)Gal(b1-4)GlcNAc(b1-2)Man(a1-3)]Man(b1-4)GlcNAc(b1-4)[Fuc(a1-6)]GlcNAc
Outline: as §1

[21] = target: GlcNAc(b1-3)Gal(b1-4)GlcNAc(b1-3)Gal(b1-4)GlcNAc(b1-3)Gal(b1-4)GlcNAc(b1-3)Gal(b1-4)GlcNAc(b1-2)Man(a1-3)[GlcNAc(b1-3)Gal(b1-4)GlcNAc(b1-3)Gal(b1-4)GlcNAc(b1-3)Gal(b1-4)GlcNAc(b1-3)Gal(b1-4)GlcNAc(b1-2)Man(a1-6)]Man(b1-4)GlcNAc(b1-4)[Fuc(a1-6)]GlcNAc
Outline: as §1

[22] = target: Man(a1-2)Man(a1-6)[Man(a1-3)]Man(a1-6)[Man(a1-2)Man(a1-2)Man(a1-3)]Man(b1-4)GlcNAc(b1-4)GlcNAc
Outline: as §1

Man(a1-3)[Man(a1-6)]Man = target: Man(a1-3)[Man(a1-6)]Man
Outline: as §1

[23] = target: Man(a1-3)[Man(a1-6)]Man(b1-4)GlcNAc(b1-4)GlcNAc
Outline: as §1

B1: MUB70 (Lactobacillus reuteri) (protein)
chain: CVHVQYIDGETDQMLRQDDLDGYTDETIPYSTAEGIKKFEGDGYELFKDNFPAGEKFDNDDTNDQFYTVIF
With B1 as the binder, how does the “glycan array binding signal (z-score)” value [1] read?
Its value is 2.39.

What about the “glycan array binding signal (z-score)” value [2] of the same binder?
The value was -0.317.

And the “glycan array binding signal (z-score)” value [3]?
The value was -0.274.

And the “glycan array binding signal (z-score)” value [4]?
Its value is -0.273.

What about the “glycan array binding signal (z-score)” value [5] of the same binder?
The value was -0.143.

What about the “glycan array binding signal (z-score)” value [6] of the same binder?
Its value is -0.805.

And the “glycan array binding signal (z-score)” value [7]?
Its value is 0.445.

And the “glycan array binding signal (z-score)” value (Gal(b1-2)Gal)?
The value was 2.16.

And the “glycan array binding signal (z-score)” value [8]?
The value was -0.459.

What about the “glycan array binding signal (z-score)” value [9] of the same binder?
The value was 0.618.

What about the “glycan array binding signal (z-score)” value [10] of the same binder?
The value was -0.056.

And the “glycan array binding signal (z-score)” value [11]?
Its value is 0.734.

And the “glycan array binding signal (z-score)” value [12]?
The value was -0.399.

And the “glycan array binding signal (z-score)” value [13]?
Its value is 0.479.

And the “glycan array binding signal (z-score)” value [14]?
Its value is 2.07.

What about the “glycan array binding signal (z-score)” value [15] of the same binder?
The value was 2.37.

What about the “glycan array binding signal (z-score)” value [16] of the same binder?
Its value is -0.071.

And the “glycan array binding signal (z-score)” value (Gal3S6S(b1-4)GlcNAc6S)?
The value was 3.78.

What about the “glycan array binding signal (z-score)” value (Gal4S6S(b1-4)GlcNAc) of the same binder?
The value was 1.99.

What about the “glycan array binding signal (z-score)” value (Gal6S(b1-3)GlcNAc6S) of the same binder?
The value was 4.49.

And the “glycan array binding signal (z-score)” value (GalNAc(b1-4)GlcNAc6S)?
The value was 0.276.

And the “glycan array binding signal (z-score)” value (GlcA(b1-3)Gal)?
Its value is -0.592.

And the “glycan array binding signal (z-score)” value [17]?
Its value is 0.036.

What about the “glycan array binding signal (z-score)” value [18] of the same binder?
Its value is -0.453.

What about the “glycan array binding signal (z-score)” value [19] of the same binder?
Its value is 2.17.

And the “glycan array binding signal (z-score)” value [20]?
Its value is 0.94.

What about the “glycan array binding signal (z-score)” value [21] of the same binder?
Its value is 0.523.

And the “glycan array binding signal (z-score)” value [22]?
The value was 0.042.

And the “glycan array binding signal (z-score)” value (Man(a1-3)[Man(a1-6)]Man)?
Its value is -0.052.

And the “glycan array binding signal (z-score)” value [23]?
Its value is -0.322.
